PubChem BioAssay AID1347414 (National Center for Advancing Translational Sciences (NCATS), 2020)
Results filed as inconclusive are left out. The source made the active and inactive calls. Calls follow the shape of the dose curve; as a rule, active = well fitted inhibition curve with a large enough effect; inconclusive = small, poorly fitted or top-dose-only effect; inactive = no such curve, though single readings can be large or run the other way.

Assay: qHTS to identify inhibitors of the type 1 interferon - major histocompatibility complex class I in skeletal muscle: Secondary screen by immunofluorescence; also: nearly all actives have a fitted effect of over 70% in size
Conditions: C25cl48 myoblasts, IFN-b induced HLA-ABC immunofluorescence, 24 h; series mostly up to 49.8 µM
How it was run: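 Immortalized human myoblasts C25cl48 were stimulated with 4.0 ng/ml IFN-beta and exposed to an 11-point 1:3 compound titration, top 50 uM, for 24 h at 37 C. They were then fixed and immunostained for HLA-ABC, and quantified by laser scanning cytometry.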
Potency is read from the fitted curve at half-maximal effect.

Row | Structure (SMILES) | Potency
1 | C[C@@]12O[C@@H](C[C@]1(O)CO)n1c3ccccc3c3c4c(c5c6ccccc6n2c5c31)CNC4=O | 647 nM (active)
2 | CO[C@@H]1[C@@H](O)[C@H](O)[C@@H](n2c3c(Cl)cccc3c3c4c(c5c6cccc(Cl)c6[nH]c5c32)C(=O)NC4=O)O[C@H]1CO | inactive
3 | CO[C@H]1/C=C\C=C(\C)C(=O)NC2=CC(=O)C(NCCN(C)C)=C(C[C@@H](C)C[C@H](OC)[C@H](O)[C@@H](C)/C=C(/C)[C@@H]1OC(N)=O)C2=O | inactive
4 | CCOc1cc2ncc(C#N)c(Nc3ccc(F)c(Cl)c3)c2cc1NC(=O)/C=C/CN(C)C | 4580 nM (active)
5 | CCCCc1nc2cc(/C=C/C(=O)NO)ccc2n1CCN(CC)CC | 364 nM (active)
6 | O=c1[nH]c2cc(Cl)ccc2c(O)c1-c1ccc(Oc2ccccc2)cc1 | inactive
7 | CC(C)c1c(-c2ccccc2)nc2c(C#N)c[nH]n2c1=O | inactive
8 | COc1cccc2c1C(=O)c1c(O)c3c(c(O)c1C2=O)C[C@@](O)(C(=O)CO)C[C@@H]3O[C@H]1C[C@H](N)[C@@H](O)[C@H](C)O1 | 914 nM (active)
9 | CCc1c(O)cc(O)c(C(=O)c2ccc(OCCN3CCOCC3)c(OC)c2)c1CC(=O)N(CCOC)CCOC | 814 nM (active)
10 | CCOC(=O)C1=C(C)NC2=C(C(=O)CC(C)(C)C2)C1c1ccc(-c2ccccc2)cc1 (configuration not stated) | inactive
11 | O=C1NCCc2[nH]c(-c3ccncc3)cc21 | 2570 nM (active)
12 | COc1ccc(F)c(F)c1C(=O)c1cnc(NC2CCN(S(C)(=O)=O)CC2)nc1N | 914 nM (active)
